Screening results: PubChem BioAssay, National Center for Advancing Translational Sciences (NCATS)
This excerpt belongs to a sample that is enriched for hits.
LmPK inh: qHTS Assay for Inhibitors of Leishmania Mexicana Pyruvate Kinase (LmPK) | Q27686 | AID 1721, 2009 | purified LmPK, Kinase-Glo ATP luminescence, 1 h | actives 0.37% (n = 290,000) | Potency, µM (top dose mostly 57.5 µM), for inactives: top-dose activity change, negative = inhibition, usual class: inhibitors; further: potency means the concentration at half of the fitted maximal effect; on the % scale 0 is the no-effect control and ±100 the full control effect
Target sequence (Q27686 whole entry, looked up): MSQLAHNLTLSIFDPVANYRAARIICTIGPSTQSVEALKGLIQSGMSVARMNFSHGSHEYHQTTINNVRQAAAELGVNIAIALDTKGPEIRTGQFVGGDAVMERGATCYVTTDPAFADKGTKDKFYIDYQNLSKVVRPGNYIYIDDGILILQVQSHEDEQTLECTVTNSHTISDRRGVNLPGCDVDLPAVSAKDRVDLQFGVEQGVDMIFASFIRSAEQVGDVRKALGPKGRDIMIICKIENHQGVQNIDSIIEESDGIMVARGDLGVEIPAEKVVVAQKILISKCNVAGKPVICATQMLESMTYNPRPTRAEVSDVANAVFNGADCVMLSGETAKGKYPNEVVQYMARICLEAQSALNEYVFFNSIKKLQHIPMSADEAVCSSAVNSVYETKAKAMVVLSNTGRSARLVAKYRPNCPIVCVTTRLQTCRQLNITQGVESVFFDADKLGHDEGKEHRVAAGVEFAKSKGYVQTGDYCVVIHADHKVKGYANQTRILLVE
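Purified LmPK (0.1 nM) with 0.5 mM PEP and 0.1 mM ADP in imidazole buffer pH 7.2 with MgCl2/KCl, 1 h at room temperature. ATP formed was read by luciferase luminescence and normalized to no-enzyme and uninhibited controls.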
TbPYK inhibitor: qHTS of Trypanosoma Brucei Inhibitors | Potency, µM (highest dose often 76.8 µM), for inactives: at the highest dose activity, negative = inhibition, most hits filed as inhibitors | pyruvate kinase (Trypanosoma brucei), Q57TT1 | TbPYK enzyme, Kinase-Glo Plus ATP luminescence, 45 min | actives 0.12% (n = 410,000); further: potency means the concentration at half of the fitted maximal effect; on the % scale 0 is the no-effect control and ±100 the full control effect; nearly all actives have a fitted effect of over 50% in size
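Assay buffer: 50 mM TEA pH 7.2, 100 mM KCl, 10 mM MgCl2, 0.05% BSA, 0.01% Tween-20. Pyruvate kinase from T. brucei plus substrate met compound, then ADP (130 uM final). Luminescence was read post 45 min RT.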
Cycloheximide cs: Cycloheximide Counterscreen for Small Molecule Inhibitors of Shiga Toxin; AID 2314, 2010; actives 12% (n = 300,000); max response, %; cell reporter, cycloheximide protein synthesis inhibition counterscreen; in the data active means max response mostly above about 13%, no sharp cut-off; inactive means mostly below about 14%; further: read at 38.3 µM for the half of the compounds with a filed dose; 0% is about no effect
NS1 inh: qHTS Assay for Inhibitors of Influenza NS1 Protein Function. Potency, µM (doses to about 46.1 µM), for the others: top-dose activity, positive = more growth. actives 0.4% (n = 270,000); calls by dose curve; further: potency means the concentration at half of the fitted maximal effect; actives are rising curves; nearly all actives have a fitted effect of over 50% in size
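In this qHTS, NS1 from influenza A is expressed in budding yeast, where it slows growth. Cells are switched from glucose to 2% galactose medium (pH 6.0, -URA), treated with compound, and growth recovery is read at OD600.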
Shiga toxin inh: A qHTS for Small Molecule Inhibitors of Shiga Toxin; Vero cells, Shiga toxin protein synthesis inhibition reporter; inhibition, % at 38.7 µM; actives 9.2% (n = 290,000); AID 2315, 2010; in the data active means inhibition mostly above about 28%, no sharp cut-off; inactive means mostly below about 43%; further: 0% is about no effect
SARS PLP yeast: qHTS of Yeast-based Assay for SARS-CoV PLP; actives 0.19% (n = 330,000); S. cerevisiae expressing SARS-CoV PLpro, growth rescue; AID 485353, 2010; Potency, µM (doses to about 32.9 µM), for the others: at the top dose activity, positive = growth rescue, most hits filed as activators; calls by dose curve; further: potency means the concentration at half of the fitted maximal effect; 0% is about no effect; nearly all actives have a fitted effect of over 55% in size
* marks the source's active call; other numbers are inactive results; u = inconclusive; x = no result shown; [ ] = remark or other dose. Unless noted, the call rests on the fitted dose curve; in most records, active means well fitted curve in the direction sought with a large enough effect; inconclusive means small, poorly fitted or top-dose-only effect, or another doubt; inactive means no such curve, though single readings can be large; an effect the other way counts as inactive or inconclusive.

SMILES	LmPK inh	TbPYK inhibitor	Cycloheximide cs	NS1 inh	Shiga toxin inh	SARS PLP yeast
CCCC(=O)Nc1nc2ccc(NC(=O)c3ccc(Br)o3)cc2s1	-10%	1%	8	u	44	1%
CCc1cccc(C)c1NC(=O)Cn1ccn(Cc2ccc(Cl)cc2)c(=O)c1=O	x	-3%	x	x	x	x
O=C(Nc1ccncc1)c1cn(-c2ccccc2)nc1-c1cccs1	8%	4%	44*	-1%	67	-31%
COc1ccc(Nc2nc(NCCN3CCOCC3)nc(Nc3ccc(OC)cc3)n2)cc1	-2%	1%	-2	0%	-9	0%
CCOC(=S)SCC(=O)O	x	x	x	-2%	x	x
CC(C)C(=O)Nc1ccc(-c2nnc(-c3ccccc3)o2)cc1	-6%	-9%	72*	-7%	119*	0%
O=C(CSc1ncccn1)n1c2c(c3ccccc31)CCCC2	-5%	-3%	33*	-31%	52*	-12%
O=[N+]([O-])c1ccc(O)c(/C=N\N=C2c3ccccc3-c3ccccc32)c1	6%	-5%	7	-6%	6	-38%
CCc1nn(CCCC(=O)N2CCN(c3cc(Cl)ccc3C)CC2)c(=O)c2cc3occc3n12	x	-2%	x	x	x	x
Cc1nnc(NC(=O)c2sc3ccccc3c2Cl)s1	-10%	-7%	11	-237%	-21	-17%
O=C(NCCCCc1ccccc1)c1ccc(F)cc1	x	9%	x	x	x	x
COc1cc(NC(=O)/C=C/c2ccccc2[N+](=O)[O-])cc(OC)c1	-4%	-5%	15*	-2%	19	3%
O=C(CSc1nnc(-c2cccs2)o1)c1cccs1	0%	0%	93*	-3%	88*	16%
CCC(C)SCC(=O)Nc1ccc(S(=O)(=O)N2CCOCC2)cc1OC (configuration not stated)	3%	3%	-2	-8%	27	-1%
COc1cc(/C=C/C(=O)NC2CCCCC2)cc(OC)c1OC	0%	4%	1	5%	-5	-5%
Cc1nc2ccc(NC(=O)c3ccc(Br)o3)cc2s1	-6%	29%	36*	x	66*	-5%
Oc1ccc(/C=N/Nc2nc(-c3cccnc3)nc3ccccc23)c(O)c1	-17%	12%	53*	10%	41*	1%
c1ccc2nc(-c3ccncc3)ccc2c1	-20%	-1%	34*	-11%	84*	-7%
Cc1ccc(C(C)C)c(OCc2nc(-c3nonc3N)no2)c1	12%	-1%	28*	-15%	101*	-12%
COC(=O)C(C(=O)OC)[C@@H]1c2ccccc2[C@H]2C(=C[C@@H](C)[C@H]3C(=O)N(c4ccccc4)C(=O)[C@H]32)N1C(=O)OC	2%[11.5 µM]	x	x	x	x	x
COc1ccc(NC(=O)/C(Cl)=C(/Cl)S(=O)(=O)Cc2ccccc2)cn1	-2%	-4%	46*	-200%	101*	-54%
O=C(Nc1ccccc1)C1=C[C@H](c2ccc(C(F)(F)F)cc2)C[C@H](OCc2ccc(CO)cc2)O1	4%	-2%	2	-32%	8	0%
Cc1cc(C)c(OCC(=O)N(Cc2ccco2)Cc2ccco2)c(C)c1	x	0%	x	x	x	x
COc1ccc(N=c2oc3ccc(OC)cc3cc2-c2nc3ccccc3[nH]2)cc1	4%	5%	28*	0%	162*	x
